{"source": "PubChem BioAssay (Tox21)", "note": "Inconclusive results are not listed. Unmarked numbers belong to inactive results. Active and inactive are the calls of the source. The call rests on the fitted dose curve; in most records, active means well fitted cell-killing curve with a large enough effect in the repeat runs; inconclusive means weak or mixed curves, or effect the other way; inactive means no such curve, though single readings can be large or run the other way. On the % scale 0 is the no-effect control and ±100 the full control effect."}
{"assay": "qHTS assay to identify small molecule agonists of the estrogen receptor alpha (ER-alpha) signaling pathway in the presence of an antagonist - cell viability counter screen (AID 1259386);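 further: cells exposed to compounds for 22 h at 37 °C before the viability read; nearly all actives have a fitted effect of over 30% in size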", "settings": "VM7Luc4E2 viability, CellTiter-Fluor fluorescence, 22 h; series mostly up to 92.4 µM; activity change, negative = cytotoxicity: at the top concentration", "source_text": "National Center for Advancing Translational Sciences [NCATS]\nNIH Chemical Genomics Center [NCGC]\nU.S. Environmental Protection Agency [EPA]\nNational Institutes of Environmental Health Sciences [NIEHS]\nNational Toxicology Program [NTP]\nU.S. Food and Drug Administration [FDA]\nEstrogen receptor (ER), a member of nuclear hormone receptor plays an important role in development, metabolic homeostasis and reproduction. Two subtypes of ER, ER-alpha and ER-beta, have similar expression patterns with some uniqueness in both types. Endocrine disrupting chemicals (EDCs) and their interactions with steroid hormone receptors like ER causes disruption of normal endocrine function. Therefore, it is important to understand the effect of environmental chemicals in ER signaling pathway. For identifying ER agonists, VM7Luc4E2 cell line has been used in the current assay.\nVM7Luc4E2 cell line (provided by Denison MS, University of California) endogenously expresses full-length ER-alpha and is stably transfected with a plasmid containing four estrogen responsive elements (ERE) upstream of a luciferase reporter gene. This current screening for measuring luciferase reporter gene activity using VM7Luc4E2 cells against Tox21 10K library collection is a confirmation study on agonist mode screening in presence of ER-antagonist (ICI-182,780) at 10.0nM final concentration. The cytotoxicity of the compounds was tested in parallel by measuring the cell viability using CellTiter-Fluor assay system (Promega, Madison, WI) in the same wells.\nTox21 Assay Protocol Summary:\nVM7Luc4E2 cells were cultured in phenol red free assay medium containing 10% charcoal stripped FBS for 5 days prior to the assay. The cells were dispensed at 4,000 cells in 4uL of assay medium per well into white wall/solid-bottom 1536-well plates (Corning Life Sciences, Corning, NY) using a Multidrop Combi (Thermo Fisher Scientific Inc., Waltham, MA) dispenser. After the assay plates were incubated at 37C and 5% CO2 for 24hr, 1uL of 10.0nM (final concentration) ICI-182,780 or assay buffer was added using two separate tips of Flying Reagent Dispenser (FRD, Aurora Discovery, San Diego, CA). Then 23nL of compounds dissolved in DMSO at 15 concentrations and positive controls or DMSO only was transferred to the assay plates by a Pintool station (Wako, San Diego, CA). The assay plates were incubated at 37C and 5% CO2 for 22hr. After 21hr incubation at 37C, 1uL/well CellTiter-Fluor reagent (Promega Corporation, Madison, WI) was added to each well using FRD and after 1hr incubation at 37C and 5% CO2, the fluorescence signal was measured on ViewLux plate reader (PerkinElmer, Shelton, CT)."}
{"compound": "NC1(c2ccccc2)CCCCC1", "activity change, negative = cytotoxicity": "-10.6%"}
{"compound": "O=C(O)C(Br)(Br)Br", "activity change, negative = cytotoxicity": "0.221%"}
{"compound": "CCC(C)C(C)(COC(N)=O)COC(N)=O", "note": "(stereo not given)", "activity change, negative = cytotoxicity": "-0.399% [at 42.5 µM]"}
{"compound": "O=C(O)C(Cl)Br", "note": "(stereo not given)", "activity change, negative = cytotoxicity": "1.03%"}
{"compound": "CCC(=O)c1ccc(Cl)cc1", "activity change, negative = cytotoxicity": "-0.558%"}
{"compound": "CCOC(=O)CC(SP(=S)(OC)OC)C(=O)OCC", "note": "(stereo not given)", "Potency": "inactive"}
{"compound": "CCc1cc(OC)c(C[C@H](C)N)cc1OC", "activity change, negative = cytotoxicity": "-10.4%"}
{"compound": "CCCC[N+](=O)[O-]", "activity change, negative = cytotoxicity": "5.1%"}
{"compound": "CN1C(=O)COc2c(C(=O)NC3CN4CCC3CC4)cc(Cl)cc21", "note": "(stereo not given)", "activity change, negative = cytotoxicity": "-3.44% [at 42.5 µM]"}
{"compound": "CC(C)NCC(O)c1ccc([N+](=O)[O-])cc1", "note": "(stereo not given)", "activity change, negative = cytotoxicity": "-6.9% [at 42.5 µM]"}
{"compound": "CN=CNc1ccc(C)cc1C", "activity change, negative = cytotoxicity": "0.696%"}
{"compound": "CCOP(=S)(OCC)Oc1ccc(Cl)cc1Cl", "activity change, negative = cytotoxicity": "-1.88%"}
{"compound": "Cn1c(CCCC(=O)O)nc2cc(N(CCCl)CCCl)ccc21", "activity change, negative = cytotoxicity": "-4.68% [at 42.5 µM]"}
{"compound": "O=[N+]([O-])c1cccc(CCl)c1", "activity change, negative = cytotoxicity": "-6.76%"}
{"compound": "C=CC=O", "activity change, negative = cytotoxicity": "-0.352%"}
{"compound": "Cc1ccc(S(=O)(=O)N[C@@H](CCCCN)C(=O)CCl)cc1", "activity change, negative = cytotoxicity": "-6.69% [at 42.5 µM]"}
{"compound": "CCN1CCCC1CNC(=O)C(O)(c1ccccc1)c1ccccc1", "note": "(stereo not given)", "activity change, negative = cytotoxicity": "-2.69% [at 42.5 µM]"}
{"compound": "C[N+]1(C)CCCCC1", "activity change, negative = cytotoxicity": "-1.23%"}
{"compound": "CCOC(=O)Nc1cccc(OC(=O)Nc2ccccc2)c1", "activity change, negative = cytotoxicity": "-0.575%"}
{"compound": "CCCC(C)(COC(N)=O)COC(N)=O", "activity change, negative = cytotoxicity": "2.12%"}
{"compound": "CC(C)(N)Cc1ccc(Cl)cc1", "activity change, negative = cytotoxicity": "-2.06% [at 42.5 µM]"}
{"compound": "C=C1CC[C@@]2(O)[C@H]3Cc4ccc(O)c5c4[C@@]2(CCN3CC2CC2)[C@H]1O5", "activity change, negative = cytotoxicity": "-8.26% [at 42.5 µM]"}
{"compound": "CC(C)(C)c1cc(O)ccc1O", "Potency": "inactive"}
{"compound": "CCC1(c2ccccc2)CCC(=O)NC1=O", "note": "(stereo not given)", "activity change, negative = cytotoxicity": "-1.3% [at 42.5 µM]"}
{"compound": "C[C@H](CN1CCOCC1)C(C(=O)N1CCCC1)(c1ccccc1)c1ccccc1", "activity change, negative = cytotoxicity": "-5.4%"}
{"compound": "CC(C)(O)C(Cl)(Cl)Cl", "activity change, negative = cytotoxicity": "0.814% [at 42.5 µM]"}
{"compound": "BrCC1CO1", "note": "(stereo not given)", "activity change, negative = cytotoxicity": "0.261%"}
{"compound": "CCCOc1nn(C(=O)NS(=O)(=O)c2ccccc2C(=O)OC)c(=O)n1C", "activity change, negative = cytotoxicity": "0.539%"}
{"compound": "C=CCC1(C(C)CC)C(=O)NC(=O)NC1=O", "note": "(stereo not given)", "activity change, negative = cytotoxicity": "9.95% [at 42.5 µM]"}
{"compound": "CC(C)(C)NC[C@H](O)c1ccc(O)cc1Cl", "activity change, negative = cytotoxicity": "2.93% [at 42.5 µM]"}
{"compound": "CON(C)C(=O)Nc1ccc(Br)c(Cl)c1", "activity change, negative = cytotoxicity": "-8.23%"}
{"compound": "CCOC(=O)COc1ccc(Cl)cc1Cl", "activity change, negative = cytotoxicity": "0.305%"}
{"compound": "CCCCCCC1CCOC1=O", "note": "(stereo not given)", "activity change, negative = cytotoxicity": "3.04%"}
{"compound": "c1cncc([C@@H]2CCCCN2)c1", "activity change, negative = cytotoxicity": "-0.229%"}
{"compound": "CS(=O)(=O)c1ccc(C(=O)C2C(=O)CCCC2=O)c(Cl)c1COCC(F)(F)F", "activity change, negative = cytotoxicity": "3.31%"}
{"compound": "O=C(NC(=O)c1c(F)cccc1F)Nc1cc(Cl)c(F)c(Cl)c1F", "activity change, negative = cytotoxicity": "0.103%"}
{"compound": "Clc1nc(Cl)nc(Nc2ccccc2Cl)n1", "activity change, negative = cytotoxicity": "-0.211%"}
{"compound": "CCN(CCO)CCn1c(Cc2ccccc2)nc2c1c(=O)n(C)c(=O)n2C", "activity change, negative = cytotoxicity": "3.57% [at 42.5 µM]"}
{"compound": "CNC(=O)Oc1ccccc1C(C)C", "activity change, negative = cytotoxicity": "3.95%"}
{"compound": "O=C(Cl)/C=C/C(=O)Cl", "activity change, negative = cytotoxicity": "-0.27%"}
